Inconclusive results are not listed. Values without a mark were called inactive. Calls of active or inactive are those of the source. Calls come from the whole dose curve; as a rule, active = well fitted activation curve with a large enough effect; inconclusive = small, poorly fitted or top-dose-only effect; inactive = no such curve, though single readings can be large or run the other way. Numbered stars: 1 amine (or outer) side, 2 acyl side, 3 side chain; on linkers, the order of the positions; unused ones are H or OH. Square brackets hold non-standard residues; d marks the D form. Peptide text beside a SMILES is read from it. X2 = CC(C)=CCc1cc(C(O)C(N[*:1])C(=O)[*:2])ccc1O; dPhe(4-Cl) = N[C@H](Cc1ccc(Cl)cc1)C(=O)O; d2Nal = N[C@H](Cc1ccc2ccccc2c1)C(=O)O; dCit = NC(=O)NCCC[C@@H](N)C(=O)O; d3Pal = N[C@H](Cc1cccnc1)C(=O)O
target: Cellular tumor antigen p53 (Homo sapiens) (UniProt P04637); test: Primary qHTS for small molecule compounds that upregulate eGFP-tagged delta133p53alpha (in N-terminal) cells. (AID 2060322); settings: NCI-H358 eGFP-delta133p53alpha fluorescence, 24 h; activation: active compounds read high; note: nearly all actives have a fitted effect of over 75% in size;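 for activation: series mostly up to about 56 µM; 0% = DMSO vehicle and 100% = reference activator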
Sequence (P04637 whole entry, looked up): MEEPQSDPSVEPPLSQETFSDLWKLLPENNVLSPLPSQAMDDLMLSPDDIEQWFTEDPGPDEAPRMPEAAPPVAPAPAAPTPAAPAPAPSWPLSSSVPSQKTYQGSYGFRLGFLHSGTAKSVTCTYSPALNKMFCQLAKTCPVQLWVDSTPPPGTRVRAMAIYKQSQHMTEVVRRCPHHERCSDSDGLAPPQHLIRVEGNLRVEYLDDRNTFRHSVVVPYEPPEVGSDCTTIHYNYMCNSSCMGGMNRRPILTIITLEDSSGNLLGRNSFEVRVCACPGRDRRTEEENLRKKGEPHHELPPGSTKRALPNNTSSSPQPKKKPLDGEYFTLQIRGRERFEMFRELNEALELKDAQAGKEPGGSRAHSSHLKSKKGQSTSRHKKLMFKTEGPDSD
Method in brief: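 NCI-H358 cells pre-induced 24 h with 10 ng/ml doxycycline to express N-terminal eGFP-delta133p53alpha, then dosed 24 h at 37C without doxycycline; fixed, Hoechst-stained, GFP intensity by laser scanning cytometry, normalized to DMSO (0%) and 57.5 uM 5-azacytidine (100%).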
Potency is the fitted concentration of half-maximal effect.

| Compound | activation [%] | Potency |
| --- | --- | --- |
| CC(C)=CCc1cc(C(O)C2NC(=O)CNC(=O)C(Cc3c[nH]c4ccccc34)NC(=O)C3CCCN3C(=O)CNC(=O)C(C(C)C)NC(=O)CNC2=O)ccc1O (stereo not given) (cyclo(G[X2]GVGPW); configuration not given here) | -8.4 |  |
| NC(=O)c1csc(C2OC(CO)C(O)C2O)n1 (stereo not given) | -7 |  |
| CC(C)c1c(O)ccc2c1CC[C@H]1C(C)(C)CCC[C@]21C | 25.9 |  |
| O=C(O)/C=C/c1ccc(O)c(O[C@@H]2O[C@H](CO)[C@@H](O)[C@H](O)[C@H]2O)c1 | 16 |  |
| CC(=O)OC1C(OC(=O)c2ccccc2)C2C(C)(C)CCC(OC(C)=O)C2(C)C23CCC(C)(C2)C(=O)CC13 (stereo not given) | -14.5 |  |
| C=CC1(C)C=C2CC[C@H]3[C@@](C)(C(=O)O)CCC[C@]3(C)C2CC1 (stereo not given in full) | -0.763 |  |
| CNC(=O)[C@H]1O[C@@H](n2cnc3c(NCc4ccc(N)c(I)c4)ncnc32)[C@H](O)[C@@H]1O | 4.33 |  |
| CC1CC(O)C2(OC1=O)OC1C(O)C3C4CCC5CC(OC6OC(CO)C(O)C(O)C6OC6OC(C)C(O)C(O)C6O)CCC5(C)C4CCC3(C)C1C2C (stereo not given) | -0.893 |  |
| OC[C@H]1O[C@@H](O[C@H]2[C@H](OCc3ccccc3)O[C@H](CO[C@@H]3OC[C@@H](O)[C@H](O)[C@H]3O)[C@@H](O)[C@@H]2O)[C@H](O)[C@@H](O)[C@@H]1O | -15.2 |  |
| CN=C(N)NCCCCC/C=C(/C)CC(C)C1OC(=O)C(C)C(O)/C=C/C(C)C(O)CC(O)C(C)C(O)CCC(C)C(O)CC2(O)OC(CC(OC(=O)CC(=O)O)CC(O)CC(O)C(C)C(O)/C(C)=C/CCC1C)CC(O)C2O (stereo not given) | -19.1 |  |
| O=c1[nH]c2ccc(C#CCN3CCC(Cc4ccccc4)CC3)cc2[nH]1 | -3.57 |  |
| O=C(O)[C@H]1Cc2ccccc2CN1 | 6.21 |  |
| COc1cc(-c2ccc(O)cc2)c(OC)c(O)c1C1=CC(=O)OC1CC(=O)O (stereo not given) | 13.7 |  |
| COc1ncc2cc(C(=O)Nc3cc(C(=O)NCc4cccc(Cl)c4)ccc3Cl)c(=O)[nH]c2n1 |  | 2.69 µM (active) |
| CC1(C)CC[C@]2(C(=O)O[C@@H]3O[C@H](CO)[C@@H](O)[C@H](O)[C@H]3O)CC[C@]3(C)C(=CCC4[C@@]5(C)C[C@@H](O)[C@H](O)C(CO)(CO)C5CC[C@]43C)C2[C@@H]1O (stereo not given in full) | -15.3 |  |
| C=C(C)[C@H]1CC[C@]2(C(=O)O)CC[C@]3(C)C(CCC4[C@@]5(C)CCC(=O)C(C)(C)C5CC[C@]43C)C12 (stereo not given in full) | -11.6 |  |
| O=C(CC1C(=O)Nc2ccccc21)OC[C@H]1O[C@@H](OCCc2ccc(O)cc2)[C@H](O)[C@@H](O)[C@@H]1O (stereo not given in full) | 0 |  |
| C=C1CCC2[C@@](C)(C=O)CCC[C@]2(C)[C@H]1CC/C(C)=C/CO (stereo not given in full) | 18.3 |  |
| CC1(C(=O)O)CCCC2(C)C3=CCC4CC3(CCC12)CC4CO (stereo not given) | 3.82 |  |
| N#Cc1cccc(-c2nc(-c3cccnc3)no2)c1 | -3.34 |  |

| Compound | activation [%] | Potency |
| --- | --- | --- |
| CC(C)=CCC/C(C)=C/CO[C@@H]1O[C@H](CO)[C@@H](OC(=O)/C=C/c2ccc(O)cc2)[C@H](O[C@@H]2O[C@@H](C)[C@H](O)[C@@H](O)[C@H]2O)[C@H]1O | 19.6 |  |
| CC(C)C1NC(=O)C2CCCN2C1=O (stereo not given) | 8.93 |  |
| CC(=O)N[C@H](Cc1ccc2ccccc2c1)C(=O)N[C@H](Cc1ccc(Cl)cc1)C(=O)N[C@H](Cc1cccnc1)C(=O)N[C@@H](CO)C(=O)N[C@@H](Cc1ccc(O)cc1)C(=O)N[C@H](CCCNC(N)=O)C(=O)N[C@@H](CC(C)C)C(=O)N[C@@H](CCCN=C(N)N)C(=O)N1CCC[C@H]1C(=O)N[C@H](C)C(N)=O (Ac-[d2Nal][dPhe(4-Cl)][d3Pal]SY[dCit]LRP[dA]-NH2) | 13 |  |
| C[C@]1(OC(=O)/C=C\c2ccc(O)cc2)C[C@@H](O)[C@]2(O)C=CO[C@@H](O[C@@H]3O[C@H](CO)[C@@H](O)[C@H](O)[C@H]3O)C12 (stereo not given in full) | 23.7 |  |
| C[C@]1(CO)CN(c2cc(C(=O)Nc3ccc4c(c3)-c3c(c(C(N)=O)nn3-c3ccc(F)cc3)CC4)c(Cl)cn2)C[C@@]1(C)CO | 21.4 |  |
| CC(=O)C=C=C1C(C)(C)CC(O)CC1(C)O[C@@H]1O[C@H](CO[C@H]2OC[C@](O)(CO)[C@H]2O)[C@@H](O)[C@H](O)[C@H]1O (stereo not given in full) | -14.3 |  |
| CC1(C)CC2C3=CCC4C5(C)CCC(OC6OC(C(=O)O)C(O)C(O)C6OC6OC(CO)C(O)C(O)C6OC6OC(CO)C(O)C(O)C6O)C(C)(CO)C5CCC4(C)C3(C)CCC2(C)C(OC2OCC(O)C(OC3OC(CO)C(O)C(O)C3O)C2O)C1O (stereo not given) | -18.3 |  |
| COc1ccc(/C=C/C(=O)O[C@@H]2[C@@H](O[C@@H]3O[C@H](CO)[C@@H](O)[C@H](O)[C@H]3O)[C@@H](O)[C@H](O[C@H]3C4C=CO[C@@H](O[C@@H]5O[C@H](CO)[C@@H](O)[C@H](O)[C@H]5O)C4[C@@]4(CO)O[C@@H]34)O[C@H]2C)cc1 (stereo not given in full) | -9.92 |  |
| CCC(C)C(=O)OC1CC(O)C23C4OCC5(C(O)CC2C1(C)C(O)O4)C3C(=O)C(O)C1(C)C(O)(c2ccoc2)CC2OC251 (stereo not given) | 5.34 |  |
| O=C(O[C@@H]1O[C@H](CO)[C@@H](O)[C@H](O)[C@H]1O)c1ccccc1 | -9.82 |  |
| CC1(C)CCCC2(C)c3c4c(c(=O)oc(=O)c3=CCC12)=CCC1C(C)(C)CCCC41C (stereo not given) | -8.04 |  |
| C=CCc1ccc(O[C@@H]2O[C@H](CO)[C@@H](O)[C@H](O)[C@H]2O)c(O[C@@H]2O[C@H](CO)[C@@H](O)[C@H](O)[C@H]2O)c1 | -13.7 |  |
| O=C(O)Cc1cn(C2OCC(O)C(O)C2O[C@@H]2O[C@H](CO)[C@@H](O)[C@H](O)[C@H]2O)c2ccccc12 (stereo not given in full) | 3.82 |  |
| CC[C@H]1OC(=O)[C@H](C)[C@@H](OC2C[C@@](C)(OC)[C@@H](O)[C@H](C)O2)[C@H](C)[C@@H](OC2O[C@H](C)C[C@H](NC)[C@H]2O)[C@](C)(O)C[C@@H](C)CN(C)[C@H](C)[C@@H](O)[C@]1(C)O (stereo not given in full) | 4.33 |  |
| COc1c(C)c(OCC(O)C(C)(C)O)cc2c1CNC2=O (stereo not given) | -1.79 |  |
| CC1=C2C(=O)C=C(CO[C@@H]3O[C@H](CO)[C@@H](O)[C@H](O)[C@H]3O)[C@@H]2[C@H]2OC(=O)[C@H](C)[C@@H]2CC1 | -19.6 |  |
| CC1CCC2C(C)(C)C(O)CCC2(C)C12Cc1c(O)cc3c(c1O2)CN(C(CCC(N)=O)C(=O)O)C3=O (stereo not given) | -13.7 |  |
| C/C=C(/COC(=O)/C(C)=C/C)C(=O)OC(CC)c1ccc(OC)c(OC)c1 (stereo not given) | -15.2 |  |
| CC12CCC3C(C)(C)C(O)CCC3(C)C1Cc1c(oc(C(=O)O)cc1=O)O2 (stereo not given) | -9.92 |  |
| Cc1ccc(-c2ncccn2)c(C(=O)N2C[C@H](COc3ccc(F)cn3)CC[C@H]2C)c1 | -14.3 |  |

Reference: PubChem BioAssay (NCATS)
